Reference: PubChem BioAssay (NCATS)
Results filed as inconclusive are left out. Calls of active or inactive are those of the source. Calls follow the shape of the dose curve; as a rule, active = well fitted curve in the direction sought with a large enough effect; inconclusive = small, poorly fitted or top-dose-only effect, or another doubt; inactive = no such curve, though single readings can be large; an effect the other way counts as inactive or inconclusive.

Columns and labels:
[1] = qHTS of pediatric cancer cell lines to identify multiple opportunities for drug repurposing: Primary screen for Rh18 cells (AID 1347102); also: nearly all actives have a fitted effect of over 65% in size; as to activity change, negative = cytotoxic: % is scaled to controls: 0 for no effect and ±100 for the full control effect
In short: (§1)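 Viability after 48 h compound treatment at 37C, 500-1,000 cells/well, read as ATP luminescence with CellTiter-Glo. Primary screens used 11-point (MIPE, 0.78 nM-46 µM) or 8-point (NPC, 0.59 nM-46 µM) final concentrations; follow-up screens used 11-point dilutions.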

[2] = qHTS of pediatric cancer cell lines to identify multiple opportunities for drug repurposing: Primary screen for RD cells (AID 1347104); also: nearly all actives have a fitted effect of over 55% in size;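 as to activity change, negative = cytotoxic: plate controls were DMSO for no effect and bortezomib for full effect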
In short: (§2)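 Following a 5-hour attachment period, cells at 500-1,000/well received compounds and were cultured for 48 hours. CellTiter-Glo was added and luminescence read to estimate viable, metabolically active cells.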

[3] = qHTS of pediatric cancer cell lines to identify multiple opportunities for drug repurposing: Primary screen for MG 63 (6-TG R) cells (AID 1347105); also: nearly all actives have a fitted effect of over 50% in size; as to activity change, negative = cytotoxic: % is scaled to controls: 0 for no effect and ±100 for the full control effect
In short: as §2

[4] = qHTS of pediatric cancer cell lines to identify multiple opportunities for drug repurposing: Primary screen for control Hh wild type fibroblast cells (AID 1347106); also: nearly all actives have a fitted effect of over 55% in size;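 as to activity change, negative = cytotoxic: series mostly up to about 46 µM; % is scaled to controls: 0 for no effect and ±100 for the full control effect; a drop in luminescence marks cytotoxicity and a rise apparent proliferation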
In short: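 Cells (500-1,000/well) in growth media were settled 5 h at 37 degrees C, then given compounds for 48 h. Viability was read as CellTiter-Glo luminescence. Primary runs used MIPE at 11 points (0.78 nM-46 µM) and NPC at 8 points (0.59 nM-46 µM); follow-ups used 11 points.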

[5] = qHTS of pediatric cancer cell lines to identify multiple opportunities for drug repurposing: Primary screen for Rh30 cells (AID 1347107); also: nearly all actives have a fitted effect of over 75% in size; as to activity change, negative = cytotoxic: series mostly up to about 46 µM; % is scaled to controls: 0 for no effect and ±100 for the full control effect
In short: as §1

[6] = qHTS of pediatric cancer cell lines to identify multiple opportunities for drug repurposing: Primary screen for Rh41 cells (AID 1347108); also: nearly all actives have a fitted effect of over 70% in size;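 as to activity change, negative = cytotoxic: series mostly up to about 46 µM; luminescence drop marks cytotoxic hits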
In short: as §2

[7] = qHTS of pediatric cancer cell lines to identify multiple opportunities for drug repurposing: Primary screen for OHS-50 cells (AID 1347103); also: nearly all actives have a fitted effect of over 40% in size;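 as to activity change, negative = cytotoxic: plate controls were DMSO neutral control for no effect and bortezomib positive control for full effect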
In short: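 Cells (500-1,000/well) rested 5 h, then received compounds for 48 h; metabolically active cells were measured by CellTiter-Glo luminescence. Final concentrations spanned up to 46 µM (MIPE, 11-point) or 0.59 nM-46 µM (NPC, 8-point) in primary screens, 11-point in follow-ups.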

[8] = qHTS of pediatric cancer cell lines to identify multiple opportunities for drug repurposing: Confirmatory screen for NB1643 cells (AID 1347109); also: nearly all actives have a fitted effect of over 45% in size
In short: as §1

[9] = qHTS of pediatric cancer cell lines to identify multiple opportunities for drug repurposing: Confirmatory screen for A673 cells (AID 1347110); conditions: A673 Ewing sarcoma cell viability; also: nearly all actives have a fitted effect of over 65% in size
In short: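 Concentration-response curves came straight from titrations: 11 points (0.78 nM to 46 µM) for MIPE and several concentrations (0.59 nM to 46 µM) for NPC in primary, 11 points in follow-up. Readout: ATP luminescence at 48 h.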

[10] = qHTS of pediatric cancer cell lines to identify multiple opportunities for drug repurposing: Confirmatory screen for SK-N-MC cells (AID 1347111); conditions: SK-N-MC cell viability;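 also: cells exposed to compound for 48 h before the readout; nearly all actives have a fitted effect of over 70% in size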
In short: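 SK-N-MC cells at 500-1,000 cells/well in growth media were pre-incubated 5 h, then exposed to compounds at 11-point dilutions for 48 h at 37 degrees C, 5% CO2. Viability was read as CellTiter-Glo luminescence.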

[11] = qHTS of pediatric cancer cell lines to identify multiple opportunities for drug repurposing: Confirmatory screen for LAN-5 cells (AID 1347113); also: nearly all actives have a fitted effect of over 65% in size
In short: as §1

[12] = qHTS of pediatric cancer cell lines to identify multiple opportunities for drug repurposing: Confirmatory screen for DAOY cells (AID 1347114); also: nearly all actives have a fitted effect of over 65% in size
In short: (§3)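 Viability measured as metabolically active cells via CellTiter-Glo luminescence following 48 hours of compound exposure, 11-point dilutions in confirmatory testing. 500-1,000 cells/well plated 5 hours before dosing; controls were DMSO and 2.3 µM bortezomib.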

[13] = qHTS of pediatric cancer cell lines to identify multiple opportunities for drug repurposing: Confirmatory screen for BT-37 cells (AID 1347117); conditions: BT-37 pediatric cancer cells, viability; also: nearly all actives have a fitted effect of over 55% in size
In short: as §1

[14] = qHTS of pediatric cancer cell lines to identify multiple opportunities for drug repurposing: Confirmatory screen for TC32 cells (AID 1347118); conditions: TC32 Ewing sarcoma cells viability qHTS; also: nearly all actives have a fitted effect of over 65% in size
In short: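 TC32 cells, 500-1,000/well in growth medium, compound-treated 48 h at 37 °C; viability from CellTiter-Glo luminescence. Primary screen: MIPE 11-point (0.78 nM–46 µM final), NPC 8-point (0.59 nM–46 µM final); confirmatory at 11-point dilutions.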

[15] = qHTS of pediatric cancer cell lines to identify multiple opportunities for drug repurposing: Confirmatory screen for MG 63 (6-TG R) cells (AID 1347119); also: nearly all actives have a fitted effect of over 55% in size
In short: as §1

[16] = qHTS of pediatric cancer cell lines to identify multiple opportunities for drug repurposing: Confirmatory screen for BT-12 cells (AID 1347112); also: nearly all actives have a fitted effect of over 55% in size
In short: as §1

[17] = qHTS of pediatric cancer cell lines to identify multiple opportunities for drug repurposing: Confirmatory screen for NB-EBc1 cells (AID 1347115); also: nearly all actives have a fitted effect of over 45% in size
In short: as §1

[18] = qHTS of pediatric cancer cell lines to identify multiple opportunities for drug repurposing: Confirmatory screen for SJ-GBM2 cells (AID 1347116); also: nearly all actives have a fitted effect of over 60% in size
In short: as §3

[19] = qHTS of pediatric cancer cell lines to identify multiple opportunities for drug repurposing: Confirmatory screen for control Hh wild type fibroblast cells (AID 1347121); also: nearly all actives have a fitted effect of over 70% in size
In short: as §1
Potency is read from the fitted curve at half-maximal effect.

CCCOC(=O)c1ccc(O)cc1
inactive: Potency [1] | Potency [2] | Potency [3] | Potency [4] | Potency [5] | Potency [6]

c1ccc(CCNc2nc(-c3ccccc3)cs2)cc1
inactive: Potency [1] | Potency [3] | Potency [4] | Potency [5] | Potency [6]

CC(C(=O)O)c1ccc2c(c1)[nH]c1ccc(Cl)cc12 (stereo not drawn)
inactive: Potency [1] | Potency [7] | Potency [2] | Potency [3] | Potency [4] | Potency [5] | Potency [6]

C[N+]1(C)[C@@H]2CC(OC(=O)[C@H](CO)c3ccccc3)C[C@H]1[C@@H]1O[C@@H]12 (stereo partly drawn)
inactive: Potency [7] | Potency [2] | Potency [3] | Potency [4] | Potency [5] | Potency [6]

CCCCC1C(=O)N(c2ccccc2)N(c2ccc(O)cc2)C1=O (stereo not drawn)
active: Potency [1] 8.41 µM | Potency [7] 11 µM | Potency [2] 6.68 µM | Potency [3] 21.1 µM | Potency [6] 5.96 µM
inactive: Potency [4]

Nc1cc(-c2ccncc2)c[nH]c1=O
inactive: Potency [1] | Potency [7] | Potency [2] | Potency [3] | Potency [4] | Potency [5] | Potency [6]

N=C1N=C(N)c2cc3ccccc3cc21
active: Potency [1] 48.6 µM | Potency [7] 17.8 µM | Potency [2] 34.4 µM | Potency [3] 24.3 µM | Potency [6] 30.6 µM | Potency [8] 33.9 µM | Potency [9] 38 µM | Potency [10] 17 µM | Potency [11] 38 µM | Potency [12] 42.7 µM | Potency [13] 38 µM | Potency [14] 17 µM | Potency [15] 19.1 µM

O=C(OCc1ccccc1)c1ccccc1
inactive: Potency [7] | Potency [2] | Potency [3] | Potency [4] | Potency [5] | Potency [6]

CN(C)[C@@H]1C(=O)C(C(=O)NCN2CCCC2)=C(O)[C@@]2(O)C(=O)C3=C(O)c4c(O)cccc4[C@@](C)(O)C3C[C@@H]12 (stereo partly drawn)
inactive: Potency [7] | Potency [2] | Potency [3] | Potency [4] | Potency [5] | Potency [6]

CC(C(=O)O)c1ccc(C(=O)c2ccccc2)s1 (stereo not drawn)
inactive: Potency [1] | Potency [7] | Potency [2] | Potency [4] | Potency [5] | Potency [6]

O=C(O)Cc1ccc2c(c1)C(=O)c1ccccc1CO2
inactive: Potency [7] | Potency [2] | Potency [3] | Potency [4] | Potency [5] | Potency [6]

CNC(=O)c1c(I)c(NC(=O)CCCCC(=O)Nc2c(I)c(C(=O)O)c(I)c(C(=O)NC)c2I)c(I)c(C(=O)O)c1I
inactive: Potency [1] | Potency [7] | Potency [2] | Potency [3] | Potency [4] | Potency [5] | Potency [6]

O=C(O)Cc1cccc(-c2cc(CCCCCCc3ccc(O[C@H]4O[C@H](CO)[C@@H](O)[C@H](O)[C@@H]4O)c(-c4cccc(CC(=O)O)c4)c3)ccc2O[C@H]2O[C@H](CO)[C@@H](O)[C@H](O)[C@@H]2O)c1
inactive: activity change, negative = cytotoxic [7] 10.4% [at 0.73 µM] | activity change, negative = cytotoxic [2] 16.2% [at 0.597 µM] | activity change, negative = cytotoxic [3] -10.3% [at 0.597 µM] | activity change, negative = cytotoxic [4] 2.02% [at 0.597 µM] | activity change, negative = cytotoxic [5] 18.7% [at 0.597 µM] | activity change, negative = cytotoxic [6] 21.7% [at 0.597 µM]

COc1ccnc2c1CCCCC2S(=O)c1nc2ccccc2[nH]1 (stereo not drawn)
inactive: Potency [1] | Potency [7] | Potency [2] | Potency [3] | Potency [4] | Potency [5] | Potency [6]

CCCCCCCCCCCCOCCO
inactive: Potency [1] | Potency [7] | Potency [2] | Potency [3] | Potency [4] | Potency [5] | Potency [6]

CN(C)c1ccc(C(=C2C=CC(=[N+](C)C)C=C2)c2ccccc2)cc1
active: Potency [1] 0.075 µM | Potency [7] 0.0347 µM | Potency [2] 0.0596 µM | Potency [3] 0.106 µM | Potency [4] 23.7 µM | Potency [5] 0.473 µM | Potency [6] 0.0944 µM | Potency [8] 0.657 µM | Potency [9] 0.293 µM | Potency [10] 0.369 µM | Potency [16] 1.85 µM | Potency [11] 0.737 µM | Potency [12] 0.657 µM | Potency [17] 0.827 µM | Potency [18] 1.31 µM | Potency [13] 0.657 µM | Potency [14] 0.261 µM | Potency [15] 0.208 µM | Potency [19] 0.737 µM

Cc1ccc(O)c(-n2nc3ccccc3n2)c1
inactive: Potency [7] | Potency [2] | Potency [3] | Potency [4] | Potency [5] | Potency [6]

CC(=O)c1ccc(OCC(=O)N2CCCCC2)cc1
inactive: Potency [7] | Potency [2] | Potency [3] | Potency [4] | Potency [5] | Potency [6]

O=C(O)c1ccccc1Nc1cccc(C(F)(F)F)c1
inactive: Potency [7] | Potency [2] | Potency [3] | Potency [4] | Potency [5] | Potency [6]

C#C[C@]1(O)CC[C@H]2[C@@H]3CCc4cc(O)ccc4[C@H]3CC[C@@]21C
active: Potency [7] 24.6 µM
inactive: Potency [3] | Potency [4] | Potency [5]

C/C(=N\O)c1ccc(OCC(=O)N2CCCCC2)cc1
inactive: Potency [7] | Potency [2] | Potency [3] | Potency [4] | Potency [5] | Potency [6]
